In paper PMC7862700, “An all-to-all approach to the identification of sequence-specific readers for epigenetic DNA modifications on cytosine”:

Experiments:
Test in all cases: DAPPL (digital affinity profiling via proximity ligation, sequencing); 10 mM Tris-HCl pH 7.5, 50 mM NaCl, 1 mM DTT, 4% glycerol, room temperature, 30 min; GST-TFs on glutathione beads, 16-mer random dsDNA library, 0.1% formaldehyde crosslink after washing; high values mean tight binding
[1] = molecular target: T1, FEV (Homo sapiens, UniProt Q99581 1-238); settings: protein: recombinant; tags: N-terminal GST; dsDNA, one strand shown
T1 sequence: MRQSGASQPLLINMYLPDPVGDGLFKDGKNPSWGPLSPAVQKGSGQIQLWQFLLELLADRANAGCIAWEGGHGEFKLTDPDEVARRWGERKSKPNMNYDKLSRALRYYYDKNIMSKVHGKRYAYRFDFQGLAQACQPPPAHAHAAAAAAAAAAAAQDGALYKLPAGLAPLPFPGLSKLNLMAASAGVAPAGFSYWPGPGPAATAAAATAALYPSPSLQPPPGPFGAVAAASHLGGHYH
Procedure, shortened: (§1)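 Sequencing on an Illumina NextSeq500 followed washing, crosslinking with 0.1% formaldehyde, proximity ligation (BsaI/T4 ligase, 1 h, 37 °C) and PCR amplification of pools that had been incubated for 30 min at room temperature with 200 nmole of a random double-stranded 16-mer DNA library in Tris/NaCl/DTT/glycerol buffer. Each pool held DNA-barcoded human transcription factors, expressed in yeast as GST fusions and captured on glutathione beads, plus a tag-only sample. Binding signal is a hexamer's read frequency for a factor divided by its frequency in the tag-only sample.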

[2] = molecular target: ETV5 (Homo sapiens, UniProt P41161 1-510); settings: protein: recombinant; tags: N-terminal GST; dsDNA, one strand shown
Sequence of ETV5 (P41161 whole entry): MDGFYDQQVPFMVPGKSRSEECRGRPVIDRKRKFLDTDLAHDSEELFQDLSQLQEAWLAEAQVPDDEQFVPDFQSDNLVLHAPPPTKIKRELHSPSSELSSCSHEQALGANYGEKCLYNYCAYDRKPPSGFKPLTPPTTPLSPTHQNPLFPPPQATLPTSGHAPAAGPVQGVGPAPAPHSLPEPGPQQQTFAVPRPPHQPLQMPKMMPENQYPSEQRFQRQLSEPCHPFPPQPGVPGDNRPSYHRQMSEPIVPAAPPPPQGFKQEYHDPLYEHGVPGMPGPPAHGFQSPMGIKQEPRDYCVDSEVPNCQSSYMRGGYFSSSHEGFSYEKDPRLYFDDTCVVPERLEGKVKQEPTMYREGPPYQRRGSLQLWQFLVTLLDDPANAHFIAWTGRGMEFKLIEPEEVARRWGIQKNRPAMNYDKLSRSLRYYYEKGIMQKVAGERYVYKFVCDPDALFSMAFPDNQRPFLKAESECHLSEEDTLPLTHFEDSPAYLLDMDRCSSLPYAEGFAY
Procedure, shortened: as §1

[3] = molecular target: HSF1 (Homo sapiens, UniProt Q00613 1-529); settings: protein: recombinant; tags: N-terminal GST; chain copies: 3; dsDNA, one strand shown
Sequence of HSF1 (Q00613 whole entry): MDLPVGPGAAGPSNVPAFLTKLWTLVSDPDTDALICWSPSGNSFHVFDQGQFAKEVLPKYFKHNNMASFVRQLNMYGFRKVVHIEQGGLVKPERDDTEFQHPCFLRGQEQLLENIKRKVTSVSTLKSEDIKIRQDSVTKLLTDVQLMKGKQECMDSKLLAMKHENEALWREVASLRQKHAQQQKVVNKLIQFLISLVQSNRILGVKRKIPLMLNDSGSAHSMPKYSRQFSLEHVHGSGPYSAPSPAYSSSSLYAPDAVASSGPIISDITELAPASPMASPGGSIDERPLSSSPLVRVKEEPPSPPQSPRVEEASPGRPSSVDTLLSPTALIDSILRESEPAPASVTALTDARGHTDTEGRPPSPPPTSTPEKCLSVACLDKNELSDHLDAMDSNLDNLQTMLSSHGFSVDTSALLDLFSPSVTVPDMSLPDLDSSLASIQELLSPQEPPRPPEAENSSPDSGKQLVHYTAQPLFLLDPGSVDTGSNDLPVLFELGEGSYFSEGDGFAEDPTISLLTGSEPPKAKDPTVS
Procedure, shortened: as §1

[4] = molecular target: ELF4 (Homo sapiens, UniProt Q99607 1-663); settings: protein: recombinant; tags: N-terminal GST; dsDNA, one strand shown
Sequence of ELF4 (Q99607 whole entry): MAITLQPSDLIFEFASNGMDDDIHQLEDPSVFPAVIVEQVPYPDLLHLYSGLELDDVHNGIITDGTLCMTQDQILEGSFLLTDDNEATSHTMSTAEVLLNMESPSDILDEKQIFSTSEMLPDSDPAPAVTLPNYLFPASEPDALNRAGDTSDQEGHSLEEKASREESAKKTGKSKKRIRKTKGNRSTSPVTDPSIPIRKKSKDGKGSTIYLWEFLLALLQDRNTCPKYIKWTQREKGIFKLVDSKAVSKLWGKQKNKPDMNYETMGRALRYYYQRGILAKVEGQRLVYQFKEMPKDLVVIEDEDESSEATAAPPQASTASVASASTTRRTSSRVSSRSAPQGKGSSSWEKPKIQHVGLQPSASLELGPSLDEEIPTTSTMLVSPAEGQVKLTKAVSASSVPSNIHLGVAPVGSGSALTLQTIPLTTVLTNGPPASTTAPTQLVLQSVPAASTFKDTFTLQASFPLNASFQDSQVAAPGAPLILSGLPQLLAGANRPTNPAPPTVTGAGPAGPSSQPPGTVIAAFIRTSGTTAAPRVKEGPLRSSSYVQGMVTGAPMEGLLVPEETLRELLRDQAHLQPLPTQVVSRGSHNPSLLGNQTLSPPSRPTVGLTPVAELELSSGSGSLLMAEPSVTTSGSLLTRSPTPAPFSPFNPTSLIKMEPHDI
Procedure, shortened: as §1

[5] = molecular target: T2, ELK4 (Homo sapiens, UniProt P28324-2 1-405); settings: protein: recombinant; tags: N-terminal GST; dsDNA, one strand shown
T2 sequence: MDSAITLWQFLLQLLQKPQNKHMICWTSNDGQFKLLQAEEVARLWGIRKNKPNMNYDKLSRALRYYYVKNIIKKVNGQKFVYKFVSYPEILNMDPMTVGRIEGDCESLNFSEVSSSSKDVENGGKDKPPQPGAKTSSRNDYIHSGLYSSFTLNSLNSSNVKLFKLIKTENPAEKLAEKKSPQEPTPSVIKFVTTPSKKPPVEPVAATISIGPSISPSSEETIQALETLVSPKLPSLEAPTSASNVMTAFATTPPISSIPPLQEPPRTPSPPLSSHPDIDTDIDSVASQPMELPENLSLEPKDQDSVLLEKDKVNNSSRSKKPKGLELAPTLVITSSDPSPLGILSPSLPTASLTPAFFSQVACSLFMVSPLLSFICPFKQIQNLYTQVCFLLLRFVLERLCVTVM
Procedure, shortened: as §1

[6] = molecular target: T3, ELF3 (Homo sapiens, UniProt P78545 1-371); settings: protein: recombinant; tags: N-terminal GST; dsDNA, one strand shown
T3 sequence: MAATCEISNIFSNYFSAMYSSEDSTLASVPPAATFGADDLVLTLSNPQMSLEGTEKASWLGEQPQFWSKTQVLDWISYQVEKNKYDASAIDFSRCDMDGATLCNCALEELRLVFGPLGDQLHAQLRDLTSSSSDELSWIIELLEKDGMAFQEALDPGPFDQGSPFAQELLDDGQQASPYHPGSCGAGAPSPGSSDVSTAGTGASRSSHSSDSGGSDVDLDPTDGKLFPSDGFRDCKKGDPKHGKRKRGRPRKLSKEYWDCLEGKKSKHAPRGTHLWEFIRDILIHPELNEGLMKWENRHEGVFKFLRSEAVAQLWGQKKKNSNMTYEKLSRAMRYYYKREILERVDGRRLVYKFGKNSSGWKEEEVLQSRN
Procedure, shortened: as §1

[7] = molecular target: CRX (Homo sapiens, UniProt O43186 1-299); settings: protein: recombinant; tags: N-terminal GST; dsDNA, one strand shown
Sequence of CRX (O43186 whole entry): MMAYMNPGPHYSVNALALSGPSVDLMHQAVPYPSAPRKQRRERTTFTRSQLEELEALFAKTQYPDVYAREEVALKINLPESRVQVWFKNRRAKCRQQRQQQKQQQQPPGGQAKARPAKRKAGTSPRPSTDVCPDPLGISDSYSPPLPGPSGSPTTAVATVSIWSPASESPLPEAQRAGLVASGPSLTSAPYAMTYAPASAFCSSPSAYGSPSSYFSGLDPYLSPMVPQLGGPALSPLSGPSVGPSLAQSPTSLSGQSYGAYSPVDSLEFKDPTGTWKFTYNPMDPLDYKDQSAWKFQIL
Procedure, shortened: as §1

[8] = molecular target: ETV1 (Homo sapiens, UniProt P50549 1-477); settings: protein: recombinant; tags: N-terminal GST; dsDNA, one strand shown
Sequence of ETV1 (P50549 whole entry): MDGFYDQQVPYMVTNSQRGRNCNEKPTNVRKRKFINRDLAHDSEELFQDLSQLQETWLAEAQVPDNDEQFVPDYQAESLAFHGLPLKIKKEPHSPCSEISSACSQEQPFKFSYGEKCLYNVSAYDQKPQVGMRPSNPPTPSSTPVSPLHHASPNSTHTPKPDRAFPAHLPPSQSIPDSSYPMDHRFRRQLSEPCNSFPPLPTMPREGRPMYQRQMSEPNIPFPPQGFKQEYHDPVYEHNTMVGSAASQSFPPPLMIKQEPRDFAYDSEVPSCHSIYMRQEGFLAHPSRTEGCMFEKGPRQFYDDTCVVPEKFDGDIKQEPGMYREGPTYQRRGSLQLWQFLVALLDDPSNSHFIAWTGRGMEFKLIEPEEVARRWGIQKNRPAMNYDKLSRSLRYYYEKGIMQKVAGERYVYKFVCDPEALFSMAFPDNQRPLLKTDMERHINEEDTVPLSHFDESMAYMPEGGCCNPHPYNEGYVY
Procedure, shortened: as §1

[9] = molecular target: T4, ERF (Homo sapiens, UniProt P50548 1-548); settings: protein: recombinant; tags: N-terminal GST; dsDNA, one strand shown
T4 sequence: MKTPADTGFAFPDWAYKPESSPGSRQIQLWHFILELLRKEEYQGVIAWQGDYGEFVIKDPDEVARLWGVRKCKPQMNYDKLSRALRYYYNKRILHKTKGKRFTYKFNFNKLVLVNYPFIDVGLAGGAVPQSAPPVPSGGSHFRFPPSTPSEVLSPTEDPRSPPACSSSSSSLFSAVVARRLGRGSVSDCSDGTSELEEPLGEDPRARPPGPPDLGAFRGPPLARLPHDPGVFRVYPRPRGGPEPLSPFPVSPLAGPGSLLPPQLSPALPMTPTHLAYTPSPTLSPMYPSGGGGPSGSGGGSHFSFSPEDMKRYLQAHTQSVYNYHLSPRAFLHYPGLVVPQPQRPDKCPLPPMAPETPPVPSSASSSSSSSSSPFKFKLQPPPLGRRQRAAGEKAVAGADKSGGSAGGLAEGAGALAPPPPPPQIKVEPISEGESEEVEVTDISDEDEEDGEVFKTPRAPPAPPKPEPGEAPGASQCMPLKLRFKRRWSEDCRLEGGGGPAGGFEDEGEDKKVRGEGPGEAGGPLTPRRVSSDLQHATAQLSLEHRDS
Procedure, shortened: as §1

[10] = molecular target: T5, ETV3L (Homo sapiens, UniProt Q6ZN32 1-361); settings: protein: recombinant; tags: N-terminal GST; dsDNA, one strand shown
T5 sequence: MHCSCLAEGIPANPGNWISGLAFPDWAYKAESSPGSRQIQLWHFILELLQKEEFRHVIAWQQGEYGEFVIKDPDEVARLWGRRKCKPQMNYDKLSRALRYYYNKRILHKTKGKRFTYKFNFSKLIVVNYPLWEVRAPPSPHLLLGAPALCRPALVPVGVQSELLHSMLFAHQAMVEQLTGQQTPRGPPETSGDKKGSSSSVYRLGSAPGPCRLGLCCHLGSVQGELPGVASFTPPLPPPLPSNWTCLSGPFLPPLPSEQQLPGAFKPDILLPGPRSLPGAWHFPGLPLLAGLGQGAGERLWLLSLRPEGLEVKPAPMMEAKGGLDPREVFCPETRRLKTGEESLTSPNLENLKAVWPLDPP
Procedure, shortened: as §1

[11] = molecular target: T6, ETS2 (Homo sapiens, UniProt P15036 1-469); settings: protein: recombinant; tags: N-terminal GST; dsDNA, one strand shown
T6 sequence: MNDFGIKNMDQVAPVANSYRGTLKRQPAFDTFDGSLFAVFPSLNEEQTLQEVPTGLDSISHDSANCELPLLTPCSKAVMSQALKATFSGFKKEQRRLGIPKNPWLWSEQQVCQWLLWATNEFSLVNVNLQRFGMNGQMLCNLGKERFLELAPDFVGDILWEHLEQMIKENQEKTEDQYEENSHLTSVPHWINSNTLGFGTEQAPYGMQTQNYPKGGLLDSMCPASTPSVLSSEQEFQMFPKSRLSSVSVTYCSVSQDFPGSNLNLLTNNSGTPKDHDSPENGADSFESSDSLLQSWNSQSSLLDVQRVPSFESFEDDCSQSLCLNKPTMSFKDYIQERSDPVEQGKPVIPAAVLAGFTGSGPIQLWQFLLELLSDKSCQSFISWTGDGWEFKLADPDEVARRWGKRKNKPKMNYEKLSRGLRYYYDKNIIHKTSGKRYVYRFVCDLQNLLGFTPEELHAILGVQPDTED
Procedure, shortened: as §1

[12] = molecular target: T7, ETV7 (Homo sapiens, UniProt Q9Y603 1-341); settings: protein: recombinant; tags: N-terminal GST; dsDNA, one strand shown
T7 sequence: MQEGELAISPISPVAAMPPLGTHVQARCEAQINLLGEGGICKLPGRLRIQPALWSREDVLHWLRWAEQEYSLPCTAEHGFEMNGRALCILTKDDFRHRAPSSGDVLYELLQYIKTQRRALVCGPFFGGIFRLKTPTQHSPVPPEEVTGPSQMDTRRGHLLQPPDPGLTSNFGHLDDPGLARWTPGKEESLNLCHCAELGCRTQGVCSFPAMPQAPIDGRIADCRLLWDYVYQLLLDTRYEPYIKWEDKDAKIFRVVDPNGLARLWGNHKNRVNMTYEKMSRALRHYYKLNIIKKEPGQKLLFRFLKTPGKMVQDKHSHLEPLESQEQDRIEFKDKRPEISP
Procedure, shortened: as §1

[13] = molecular target: T8, ELF5 (Homo sapiens, UniProt Q9UKW6-2 1-255); settings: protein: recombinant; tags: N-terminal GST; dsDNA, one strand shown
T8 sequence: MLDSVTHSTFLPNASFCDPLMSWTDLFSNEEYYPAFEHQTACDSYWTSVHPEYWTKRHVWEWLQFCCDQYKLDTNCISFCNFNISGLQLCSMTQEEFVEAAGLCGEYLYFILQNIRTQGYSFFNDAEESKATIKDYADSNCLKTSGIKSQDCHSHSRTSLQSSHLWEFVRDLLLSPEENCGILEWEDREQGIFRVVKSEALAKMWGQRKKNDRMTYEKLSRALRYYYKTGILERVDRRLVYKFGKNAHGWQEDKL
Procedure, shortened: as §1

[14] = molecular target: T9, ETV3 (Homo sapiens, UniProt P41162-2 1-143); settings: protein: recombinant; tags: N-terminal GST; dsDNA, one strand shown
T9 sequence: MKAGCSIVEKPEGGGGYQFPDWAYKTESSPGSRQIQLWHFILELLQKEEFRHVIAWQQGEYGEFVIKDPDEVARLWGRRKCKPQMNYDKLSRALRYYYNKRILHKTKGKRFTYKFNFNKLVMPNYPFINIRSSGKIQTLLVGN
Procedure, shortened: as §1

[15] = molecular target: ETV6 (Homo sapiens, UniProt P41212 1-452); settings: protein: recombinant; tags: N-terminal GST; dsDNA, one strand shown
Sequence of ETV6 (P41212 whole entry): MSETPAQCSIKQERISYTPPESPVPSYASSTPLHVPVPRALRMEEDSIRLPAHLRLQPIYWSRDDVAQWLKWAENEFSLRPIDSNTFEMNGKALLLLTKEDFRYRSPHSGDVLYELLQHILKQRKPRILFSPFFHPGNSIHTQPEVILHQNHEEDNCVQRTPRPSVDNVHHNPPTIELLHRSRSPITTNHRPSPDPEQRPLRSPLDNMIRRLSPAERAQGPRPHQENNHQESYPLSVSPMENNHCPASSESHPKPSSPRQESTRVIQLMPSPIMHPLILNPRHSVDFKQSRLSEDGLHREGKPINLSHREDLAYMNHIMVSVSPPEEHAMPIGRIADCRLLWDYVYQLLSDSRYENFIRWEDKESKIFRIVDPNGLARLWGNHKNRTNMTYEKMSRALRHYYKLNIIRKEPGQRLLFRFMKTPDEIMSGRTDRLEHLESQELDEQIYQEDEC
Procedure, shortened: as §1

[16] = molecular target: T10, ETV2 (Homo sapiens, UniProt O00321 1-342); settings: protein: recombinant; tags: N-terminal GST; dsDNA, one strand shown
T10 sequence: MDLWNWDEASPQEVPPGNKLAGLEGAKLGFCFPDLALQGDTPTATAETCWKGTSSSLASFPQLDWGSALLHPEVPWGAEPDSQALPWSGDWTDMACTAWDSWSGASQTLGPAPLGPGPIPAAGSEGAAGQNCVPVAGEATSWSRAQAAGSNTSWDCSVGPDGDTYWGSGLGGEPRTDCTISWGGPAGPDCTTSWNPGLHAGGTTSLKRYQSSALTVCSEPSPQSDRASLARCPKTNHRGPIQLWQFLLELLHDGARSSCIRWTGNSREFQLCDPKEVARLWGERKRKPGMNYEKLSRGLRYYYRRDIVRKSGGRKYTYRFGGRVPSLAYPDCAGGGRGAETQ
Procedure, shortened: as §1

[17] = molecular target: T11, SPDEF (Homo sapiens, UniProt O95238 1-335); settings: protein: recombinant; tags: N-terminal GST; dsDNA, one strand shown
T11 sequence: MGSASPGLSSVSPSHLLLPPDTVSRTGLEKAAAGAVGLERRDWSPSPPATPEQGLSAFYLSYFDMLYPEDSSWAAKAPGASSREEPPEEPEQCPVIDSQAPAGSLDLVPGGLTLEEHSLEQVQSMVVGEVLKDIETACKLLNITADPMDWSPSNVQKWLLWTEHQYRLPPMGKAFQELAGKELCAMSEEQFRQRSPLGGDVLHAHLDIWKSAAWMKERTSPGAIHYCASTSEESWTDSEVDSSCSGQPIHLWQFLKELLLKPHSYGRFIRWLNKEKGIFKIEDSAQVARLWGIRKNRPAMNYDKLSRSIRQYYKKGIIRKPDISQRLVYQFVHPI
Procedure, shortened: as §1

Sequence | binding signal [1] | binding signal [2] | binding signal [3] | binding signal [4] | binding signal [5] | binding signal [6] | binding signal [7] | binding signal [8] | binding signal [9] | binding signal [10] | binding signal [11] | binding signal [12] | binding signal [13] | binding signal [14] | binding signal [15] | binding signal [16] | binding signal [17]
AAGCGA | 1.04 fold enrichment (6-mer frequency, TF over GST control) | 1.04 fold enrichment (6-mer frequency, TF over GST control) | 1.04 fold enrichment (6-mer frequency, TF over GST control) | 1.09 fold enrichment (6-mer frequency, TF over GST control) | 1.06 fold enrichment (6-mer frequency, TF over GST control) | 1.08 fold enrichment (6-mer frequency, TF over GST control) | 1.09 fold enrichment (6-mer frequency, TF over GST control) | 1 fold enrichment (6-mer frequency, TF over GST control) | 1.02 fold enrichment (6-mer frequency, TF over GST control) | 1.02 fold enrichment (6-mer frequency, TF over GST control) | 1.05 fold enrichment (6-mer frequency, TF over GST control) | 1.09 fold enrichment (6-mer frequency, TF over GST control) | 1.07 fold enrichment (6-mer frequency, TF over GST control) | 1.12 fold enrichment (6-mer frequency, TF over GST control) | 1.05 fold enrichment (6-mer frequency, TF over GST control) | – | –
ACAGAT | – | 1 fold enrichment (6-mer frequency, TF over GST control) | 1.1 fold enrichment (6-mer frequency, TF over GST control) | 1.05 fold enrichment (6-mer frequency, TF over GST control) | 1.04 fold enrichment (6-mer frequency, TF over GST control) | – | 1.27 fold enrichment (6-mer frequency, TF over GST control) | 1.05 fold enrichment (6-mer frequency, TF over GST control) | 1.06 fold enrichment (6-mer frequency, TF over GST control) | 1.01 fold enrichment (6-mer frequency, TF over GST control) | 1.03 fold enrichment (6-mer frequency, TF over GST control) | 1.12 fold enrichment (6-mer frequency, TF over GST control) | – | 1.02 fold enrichment (6-mer frequency, TF over GST control) | – | 1.05 fold enrichment (6-mer frequency, TF over GST control) | 1.05 fold enrichment (6-mer frequency, TF over GST control)
